Compound activity (PubChem BioAssay)
AHR activator = activators of human aryl hydrocarbon receptor; 2.5% of 320,000 active; P35869; activation, % at 5 µM; AHR-responsive luciferase reporter cells, luminescence; in the data active = activation above about 47%;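 note: 0% = vehicle wells and 100% = reference agonist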
ssDAF12 agonist = S. stercoralis DAF-12 activation, primary screen. HEK293 ssDAF-12/GRIP1 lit1-tk-luc reporter, luminescence; % of 3 µM dafachronic acid response. activation, % at 6.8 µM. 1% of 370,000 active;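 active = activation above the mean over all tested compounds plus 3 SD, cut at about 0.9% in these data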;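 note: 0% = DMSO-only wells and 100% = 3 µM delta7-dafachronic acid wells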
hcDAF-12 act = activators of H. contortus DAF-12 nuclear receptor | HEK293 hcDAF-12 lit1-tk-luc reporter, luminescence; 0% DMSO, 100% Δ7-dafachronic acid | activation, % at 6.8 µM | 1.4% of 370,000 active | AID 652067;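 active = activation above the mean of all tested compounds plus 3 SD, cut at about 5.5% in these data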;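 note: 100% = response to 3 µM Δ7-dafachronic acid high control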
hgDAF12 agonist = agonists of H. glycines DAF-12 nuclear receptor. HEK293 GAL4-hgDAF12 UAS-luciferase reporter, agonist luminescence; normalized to butyrate control. activation, % at 6.8 µM. 1.8% of 370,000 active. AID 687014;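 active = activation above a cutoff set at the mean of all screened compounds plus 3 SD, cut at about 10% in these data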;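 note: 0% = DMSO wells and 100% = sodium butyrate wells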
DAX1 inh-1 = inhibits human nuclear receptor DAX1; P51843; HEK293 Gal4-DAX1 luciferase reporter, luminescence; inhibition, % at 6.75 µM; 0.99% of 340,000 active; AID 504766;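 active = inhibition above the mean over all tested compounds plus 3 SD, cut at about 4.2% in these data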;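 note: 0% = DAX1-transfected cells with DMSO and 100% = empty-vector control cells with DMSO; inhibition shows as a rise in luminescence from relieved DAX1 repression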
Target sequence (P51843 207-470 limits assumed): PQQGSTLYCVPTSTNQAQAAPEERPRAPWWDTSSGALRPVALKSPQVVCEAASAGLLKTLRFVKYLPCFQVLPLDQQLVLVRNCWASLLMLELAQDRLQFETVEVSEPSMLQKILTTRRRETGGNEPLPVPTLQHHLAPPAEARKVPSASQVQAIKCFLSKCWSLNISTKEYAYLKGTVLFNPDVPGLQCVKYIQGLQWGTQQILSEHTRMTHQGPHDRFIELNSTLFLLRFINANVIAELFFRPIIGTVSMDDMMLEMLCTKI
DAX1 inh-2 = DAX1 (NR0B1) inhibition, primary screen; HEK293T StAR-luciferase reporter, SF-1/DAX-1 repression relief; inhibition, % at 6.8 µM; 1.1% of 370,000 active; AID 652010;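 active = inhibition above the mean over all tested compounds plus 3 SD, cut at about 3.6% in these data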;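 note: 0% = DAX-1 cells with DMSO and 100% = cells lacking DAX-1 with DMSO; higher inhibition means more luminescence from relief of DAX-1 repression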
Starred values were filed as active, the others as inactive; nt = not tested or not shown; ! = a repeat was not active. An excerpt weighted towards active compounds, which were near 5.7% of everything screened.

SMILES | AHR activator | ssDAF12 agonist | hcDAF-12 act | hgDAF12 agonist | DAX1 inh-1 | DAX1 inh-2
Cc1ccc(Cl)c2sc(NC(=O)C3CC3)nc12 | 49* | -1 | 2 | -3 | 0 | 0
O=[N+]([O-])c1ccc(Nc2nc(N3CCOCC3)nc(N3CCOCC3)n2)cc1 | 2 | 1.1* | 0 | 0 | 0 | 0
CC1CCC2(CC1)NC(=O)N(CC(=O)c1cn(CCC#N)c3ccccc13)C2=O (configuration not stated) | 2 | -1 | -1 | -3 | 2 | 0
O=C(/C=C/c1ccc(OC2CSC2)cc1)c1ccc(Cl)cc1 | 4 | -1 | 5.6* | 2 | 2 | 0
CC(=O)Nc1ccc(C=NNc2ccc([N+](=O)[O-])cc2S(=O)(=O)Nc2ccccc2C(=O)O)cc1 | -1 | -1 | -1 | -2 | 1 | 3.9*
Cc1cccc(C(=O)N2CCN(c3ccc(N4CCOCC4)nn3)CC2)c1 | -1 | 2.2* | 0 | -2 | 4.4* | -1
Cc1c(C(=O)NCC(c2ccco2)N(C)C)oc2c(Cl)cccc12 (configuration not stated) | 48* | 1 | 3 | 2 | 1 | 0
Cn1cccc1CC(=O)NNC(=S)Nc1ccc(Cl)cc1 | 5 | -1 | 2 | 2 | 4 | 0
[O-][n+]1c2ccccc2[n+]([O-])c2cc(O)ccc21 | 27 | -1 | 3 | -2 | -1 | -1
Cc1ccccc1Nc1nc(Nc2ccccc2C)nc(SC2=NCCS2)n1 | 5 | -2 | -2 | -3 | -2 | -1
Cc1cc(C(=O)Nc2ccc(F)cc2C)n(-c2ccccc2)n1 | 1 | -2 | -1 | 3 | 5.0* | 0
CN1CCN(C(=O)c2cc(Cl)ccc2Cl)CC1 | -1 | -1 | -2 | -1 | 1 | 0
COc1ccc(OC(=O)NCCc2ccccc2)cc1 | 0 | 0 | 2 | 13* | 2 | 0
Cc1cccn2c(=O)c(C=O)c(N3CCN(c4ccc(F)cc4)CC3)nc12 | 64* | -1 | 0 | -2 | -1 | 0
COc1ccccc1-c1nc(NC(C)=O)n[nH]1 | 29 | 1.8* | 4 | 1 | nt | 0
Cc1ccc(Nc2nc(N3CCOCC3)nc(N3CCOCC3)n2)cc1C | -5 | -1 | -2 | 0 | -1 | 2
N#C/C(=N\Nc1ccc(Cl)cc1)C(N)=S | 59* | -1 | 1 | 0 | -2 | -1
CCOC(=O)Nc1ccc2c(c1)N(C(=O)OCCN(C)C)c1ccccc1CC2 | 16 | -1 | -1 | 1 | 5.1*! | 1
O=C1CC(c2ccccc2)CC(O)=C1C=Nc1cccc(Cl)c1 (configuration not stated) | 48* | -2 | 1 | -2 | 1 | 0
CCOc1ccc2nc(NC(=S)NCc3ccccc3)sc2c1 | -7 | -1 | 0 | 0 | 0 | 0
COCCN(C(=O)c1ccc(N(C)S(=O)(=O)c2ccc(C)cc2)cc1)c1c(N)n(CC(C)C)c(=O)[nH]c1=O | nt | -2 | -2 | -1 | 1 | 1
S=c1[nH]c(-c2ccccc2)cn1/N=C/c1ccc(Br)cc1 | 54* | -1 | 0 | 1 | 1 | 1
COc1ccc(N2C(=O)C(CC(N)=O)N(NC(=O)CCc3ccccc3)C2=O)cc1 (configuration not stated) | -1 | -1 | 1 | -1 | 5.9* | 0
c1ccc(-c2cccc(CNc3nc(-c4ccccn4)nnc3-c3ccccc3)c2)cc1 | nt | -1 | -3 | -11 | nt | nt
O=C(COc1ccc(C(=S)N2CCC(Cc3ccccc3)CC2)cc1)N1CCOCC1 | 2 | -2 | 1 | -1 | -1 | 0
SMILES | AHR activator | ssDAF12 agonist | hcDAF-12 act | hgDAF12 agonist | DAX1 inh-1 | DAX1 inh-2
Oc1cc2c(cc1CN1CCc3ccccc3C1)OCO2 | 6 | 0 | 0 | 1 | 0 | -1
COc1ccc(C(C#N)=C2C=CC(=NO)C=C2)cc1 | 2 | 1.3* | -2 | -1 | -1 | -1
O=C(NCC1CCCO1)c1cc(NS(=O)(=O)c2cccs2)cc(NS(=O)(=O)c2cccs2)c1 (configuration not stated) | -1 | -1 | -1 | -2 | 0 | 0
Cn1nc(-c2ccc(Cl)cc2)cc1NC(=O)CSCC(=O)O | 6 | 0 | 3 | 5 | nt | 0
CCCCN(CC)C(=O)C1CCC(=O)N(c2ccc(OC)cc2)C1c1ccc(OC)c(OC)c1 (configuration not stated) | 0 | nt | nt | nt | -1 | nt
CCc1ccc(C(=O)N/N=C/c2cccc3ccccc23)nc1 | 38 | -1 | -2 | 7 | 2 | 0
O=C(O)c1ccc(NS(=O)(=O)c2cccc(C(=O)Nc3cccc(C(=O)O)c3)c2)cc1 | 0 | -1 | 0 | 1 | 4 | 0
CCN(CC)CCN(C(=O)/C=C/c1cccs1)c1nc2ccc(Cl)cc2s1 | 4 | 0 | 0 | 0 | 1 | 0
CCOc1ccc(NC(=O)Cc2ccccc2)c([N+](=O)[O-])c1 | 5 | -1 | 0 | 4 | -1 | -1
COc1ccc(Nc2n[nH]c(N)c2C(N)=O)cc1 | 10 | -2 | 0 | -2 | 14* | 1
COCCNC(=O)C(c1ccc(Cl)cc1)N(CCOC)C(=O)CCC(=O)Nc1nccs1 (configuration not stated) | 1 | -1 | 4 | 1 | 1 | 0
Cn1cc(C(=O)N2CCc3ccccc32)cn1 | 19 | 1.2* | 6.5* | 5 | 2 | 2
Cc1cc(C)n(/N=C/c2c[nH]c3ccccc23)c(=O)c1C#N | 3 | -1 | -1 | 1 | 0 | 0
c1ccc2c(c1)COc1c3ncccc3nn1-2 | nt | 0 | 2 | 13* | 1 | 2
Cc1cc(C)cc(NCc2cc3c(cc2[N+](=O)[O-])OCO3)c1 | 24 | -2 | 2 | 4 | 0 | 0
O=S(=O)(Nc1nc2ccccc2nc1NCc1ccco1)c1ccc(Cl)cc1 | 1 | -1 | 0 | 1 | 0 | 0
COc1ccc(CCOC(=O)c2ccc(NC(=O)CC#N)cc2)cc1 | 1 | -1 | -2 | -2 | 1 | 0
COc1cc(NCCC(=O)c2cccs2)c(OC)cc1Cl | 51* | -1 | 3 | 4 | 0 | 0
CCOc1ccc(N(CC(=O)Nc2ccc(C)c(C)c2)S(C)(=O)=O)cc1 | 52* | 0 | 4 | 8 | 8.9* | 1
O=C(CN1CCN(c2ccccc2)CC1)Nc1scc2c1c(=O)oc1ccccc12 | 0 | 0 | 0 | 0 | 4.7* | 1
O=C(Nc1ccccc1F)Nc1cccnc1Cl | 3 | -2 | 0 | 0 | 0 | 0
CCC(=O)NC(=S)Nc1ccc(-c2nc3ccccc3s2)cc1 | 33 | 0 | 2 | 7 | 4 | 2
